Measurements as given in the supplement of paper PMC3334620.
The full ranking holds about 33,000 sequences; the median of “E-score (-0.5 to 0.5)” is about -0.012, and the highest 2% start at about 0.27. The entries come from a sample that favours the highest values as a whole.

Target: T1, Vhr1 (UniProt P40522)
T1 sequence: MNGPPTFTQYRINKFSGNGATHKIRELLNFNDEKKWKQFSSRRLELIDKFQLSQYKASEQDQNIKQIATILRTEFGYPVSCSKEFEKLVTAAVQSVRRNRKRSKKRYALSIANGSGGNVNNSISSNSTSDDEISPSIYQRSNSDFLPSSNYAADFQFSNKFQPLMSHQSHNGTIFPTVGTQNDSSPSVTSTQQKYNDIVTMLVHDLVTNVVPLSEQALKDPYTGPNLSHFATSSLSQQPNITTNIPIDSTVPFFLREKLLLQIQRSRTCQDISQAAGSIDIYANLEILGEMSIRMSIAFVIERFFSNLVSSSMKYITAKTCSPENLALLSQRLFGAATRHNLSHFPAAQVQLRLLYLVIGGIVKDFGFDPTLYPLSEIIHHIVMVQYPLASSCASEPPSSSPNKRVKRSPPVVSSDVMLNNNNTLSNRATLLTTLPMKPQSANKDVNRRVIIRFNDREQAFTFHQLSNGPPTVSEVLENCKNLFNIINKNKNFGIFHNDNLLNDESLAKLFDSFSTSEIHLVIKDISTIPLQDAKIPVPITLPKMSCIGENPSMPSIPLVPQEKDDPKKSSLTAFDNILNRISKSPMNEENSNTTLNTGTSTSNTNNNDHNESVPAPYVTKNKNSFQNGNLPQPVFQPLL
Experiment: PBM E-score (8-mer binding enrichment) (E-score (-0.5 to 0.5)); higher = stronger / more preferred TF binding
Conditions: protein concentration: 200 nM; construct: GST-full length
Method: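 Universal 'all 10-mer' protein binding microarrays (Agilent AMADID 015681) probed with GST-tagged S. cerevisiae TFs (full-length or DBD) made by in vitro transcription/translation (PURExpress), about 100-200 nM. Bound TF was detected with fluorescent anti-GST. Each ungapped 8-mer (which stands for itself and its reverse complement) is scored by the PBM enrichment score (E-score), a modified Wilcoxon-Mann-Whitney statistic from -0.5 to +0.5, computed with the Universal PBM Analysis Suite. Scale: above 0.35 generally sequence-specific binding.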

Sequence	PBM E-score
CACACTCG	0.224
AAAGGCGT	-0.19
AAATCATC	0.245
CGTCACCA	-0.036
AATCATCT	0.185
TGAGTCCA	0.3
GAGATTCA	0.0192
AGGTGTGC	0.163
CCGAGTAG	0.1
ACACGGAT	0.287
GTTTCCTA	-0.206
CGGATTGA	0.132
TGACAACA	0.115
GGTCATTA	-0.0362
CAGACTCA	0.27
CTCACCTA	0.103
ACTGAGCT	-0.0929
ATCAGTCG	0.23
CTTACTCC	0.0868
ATTACTCG	0.198
ACAGTATC	-0.14
CATACCCC	0.105

Sequence	PBM E-score
ACGACCTA	0.143
GACGAGAC	-0.0155
CTGACTAA	0.359
ACCCCAAT	-0.0588
AAGCCACT	-0.0197
CCAATGAA	-0.18
AATCACGC	0.354
TATGCTCA	0.0368
CTCGAGAA	-0.188
GAAGAATC	-0.1
CGTCAGTA	0.02
ATGCATGC	-0.0419
AGAGTCAG	0.399
CTGCATCC	-0.157
ACTGCCCC	-0.0425
ACTCAGGC	0.259
GAGTCTCA	0.256
CCGGCCGG	0.282
GCTGAGCC	0.28
CCGCGCGA	0.22
CAAAGTTC	-0.0789
ATTCGAGC	-0.0346

Sequence	PBM E-score
ACCCAGGA	-0.00244
TAGCGTAA	-0.0878
AGTCAACC	0.373
CGCGGTCC	-0.137
GAGTACCA	0.172
GACTATAC	0.322
CTCATGAA	0.0223
GCACTGCC	-0.039
ATCACACA	0.282
TCATGAGA	0.101
CGTCGCGC	0.0614
CCAAAAGA	-0.201
CATGTTGA	0.278
ATGGCTCC	0.325
CGGGGTGA	0.275
AGATCTTA	-0.0915
AATATATG	0.19
CGATAGGA	0.129
ATCGCCTA	0.0387
ATGATTTG	0.172
GGACTCCC	0.0918
GGCAGTAA	0.125

Sequence	PBM E-score
TGACTACA	0.359
AGGATTCC	0.0112
ATTACTGC	0.206
GCCATGAC	0.0961
CGCGCGAC	0.162
AAATCACG	0.173
ACCAACCA	0.163
CTCTCAAC	0.00283
CCAGTCAC	0.296
AGTAGTAG	0.0116
CATTAGGA	-0.0276
CTCTTGGA	0.0822
TCGCAGCA	0.0961
ACACACCT	0.283
ACGACTCA	0.445
ACGCTTAC	-0.205
ACTCGGAT	0.186
TAGCCTGA	0.0109
CTAGAGGC	-0.341
CGTTAGTC	0.132
ACCTCACG	-0.0286
ACTCACCA	0.378
